Records with an inconclusive call do not appear. Unmarked numbers belong to inactive results. Active and inactive are the calls of the source. Calls follow the shape of the dose curve; as a rule, active = well fitted curve in the direction sought with a large enough effect; inconclusive = small, poorly fitted or top-dose-only effect, or another doubt; inactive = no such curve, though single readings can be large; an effect the other way counts as inactive or inconclusive.

The target of assay [1] is Aldehyde dehydrogenase, mitochondrial (Homo sapiens) (UniProt P05091). Briefly: qHTS for Inhibitors of the Aldehyde Dehydrogenase Family (ALDH2) Primary screen (AID 2061308).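 Also: plate controls were vehicle for no effect and reference inhibitor for full effect; nearly all actives have a fitted effect of over 55% in size.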 For orientation: In qHTS, concentration-response curves come from the screen itself.
Assay [2] addresses Retinaldehyde dehydrogenase 3 (Homo sapiens) (UniProt P47895). Briefly: qHTS for Inhibitors of the Aldehyde Dehydrogenase Family (ALDH1A3) Validation screen (AID 2061312). Also: % is scaled to controls: 0 for no effect and ±100 for the full control effect; nearly all actives have a fitted effect of over 45% in size.
The target is the same in assay [3]. Kind of assay: qHTS for Inhibitors of the Aldehyde Dehydrogenase Family (ALDH1A3) Primary screen (AID 2061315).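 Also: plate controls were DMSO vehicle for no effect and reference inhibitor for full effect.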
The nature of assay [4]: BET inhibitor-based combinations targeting novel dependencies in MECOM-rearranged (r) AML: SET-2 cell line (AID 2202231). Also: nearly all actives have a fitted effect of over 35% in size. Also: potency is read from the fitted curve at half-maximal effect.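 As to viability: plate controls were DMSO treated cells for no effect and wells without cells for full effect.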 To be noted: SET-2 AML cells viability, CellTiter-Glo luminescence, 48 h; viability: active compounds read low, concentration not given here. The method in brief:
(§1)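 Viability of cells (500 per well) is scored by luminescent CellTiter-Glo at 48 hr post-dosing. Eleven-point titrations are normalized to DMSO and empty controls and reduced to AUC values.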
(ATP-based viability assays read luminescence as a measure of living cells.)

A short description of assay [5]: BET inhibitor-based combinations targeting novel dependencies in MECOM-rearranged (r) AML: OCI-AML3 cell line (AID 2202232). Also: potency is read from the fitted curve at half-maximal effect; nearly all actives have a fitted effect of over 35% in size. Particulars: Potency: OCI-AML3 viability. The method in brief: as §1
Assay [6] can be described thus: BET inhibitor-based combinations targeting novel dependencies in MECOM-rearranged (r) AML: MV-4-11 cell line (AID 2202233). Also: potency is read from the fitted curve at half-maximal effect; nearly all actives have a fitted effect of over 45% in size. The method in brief:
(§2)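 Using pin-tool transfer, drugs were added in 11 doses to cells (500/well), incubated 48 hr, and assessed with CellTiter-Glo. Z-AUC is a mean-centring transformation applied separately to each screened line.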

The nature of assay [7]: BET inhibitor-based combinations targeting novel dependencies in MECOM-rearranged (r) AML: HNT-34 cell line (AID 2202234). Also: potency is read from the fitted curve at half-maximal effect; nearly all actives have a fitted effect of over 35% in size. The procedure, abridged: as §2
Assay [8] in a line: BET inhibitor-based combinations targeting novel dependencies in MECOM-rearranged (r) AML: UCSD-AML1 cell line (AID 2202235). Also: potency is read from the fitted curve at half-maximal effect; nearly all actives have a fitted effect of over 40% in size. The method in brief:
as §2

Assay [9] in a line: BET inhibitor-based combinations targeting novel dependencies in MECOM-rearranged (r) AML: AML-191 cell line (AID 2202236; also: potency is read from the fitted curve at half-maximal effect; nearly all actives have a fitted effect of over 35% in size). The method in brief: as §1
Assay [10] is described as follows: BET inhibitor-based combinations targeting novel dependencies in MECOM-rearranged (r) AML: AML-194 cell line (AID 2202237; also: potency is read from the fitted curve at half-maximal effect; nearly all actives have a fitted effect of over 40% in size). The method in brief: as §1
Assay [11] deals with Retinal dehydrogenase 2 (Homo sapiens) (UniProt O94788). Kind of assay: qHTS for Inhibitors of the Aldehyde Dehydrogenase Family (ALDH1A2) Confirmation screens (AID 2061314). Also: potency is read from the fitted curve at half-maximal effect; nearly all actives have a fitted effect of over 65% in size.
Assay [12] deals with Aldehyde dehydrogenase 1A1 (Homo sapiens) (UniProt P00352). Briefly: qHTS for Inhibitors of the Aldehyde Dehydrogenase Family (ALDH1A1) Confirmatory screens (AID 2061316). Also: potency is read from the fitted curve at half-maximal effect; nearly all actives have a fitted effect of over 65% in size.

Turning to `COc1cc(C(=O)O)ccc1NC(=O)C1NC(CC(C)(C)C)C(C#N)(c2ccc(Cl)cc2F)C1c1cccc(Cl)c1F` (stereo not drawn), the Potency result in assay [1], in [2] and in [3] was “inactive” throughout.

Turning to `Cn1ncc(Cl)c1-c1cc(C(=O)N[C@H](CN)Cc2ccc(F)c(F)c2)sc1Cl`, the Potency result in assay [1], in [2] and in assay [3] was “inactive” throughout. Moreover, the Potency in [4] was 20.9 µM (active); in assay [5] it was 18.6 µM (active); in assay [6], 16.6 µM (active); in assay [7], 16.6 µM (active); in assay [8] it was 13.2 µM (active); in assay [9], 26.3 µM (active). Moreover, the Potency in assay [10] is 16.6 µM (active).

Regarding `CC(=O)N1c2ccc(-c3ccc(C(=O)O)cc3)cc2C(Nc2ccc(Cl)cc2)CC1C` (stereo not drawn), the Potency entry in assay [1], in [2] and in [3] was “inactive” throughout.

In the case of `O=C(NCc1nc2ccccc2c(=O)n1-c1ccc(F)cc1)Nc1ccc(Cl)c(C(F)(F)F)c1`, the Potency result in [1], in assay [2] and in assay [3] was “inactive” each time.

As to `N#Cc1ccc(COc2ccc(-c3cccc4nc(NC(=O)C5CC5)nn34)cc2)cn1`, the Potency entry in assay [1], in assay [2] and in assay [3] was “inactive” throughout.

`CCC(=C(c1ccc(OCCN2CCCC2)cc1)c1ccc(OCCN2CCCC2)cc1)c1ccccc1`: the Potency entry in assay [1], in assay [2] and in assay [3] was “inactive” in each case.

On to `Cc1ccc(C(=O)N(CCCN)C(c2oc3cc(Cl)ccc3c(=O)c2Cc2ccccc2)C(C)C)cc1` (stereo not drawn), for which the Potency entry in assay [1], in assay [2] and in assay [3] was “inactive” each time.

As to `Cc1cc(C)c(Nc2ccnc(Nc3ccc(C#N)cc3)n2)c(C)c1`, the Potency entry in assay [1], in assay [2] and in assay [3] was “inactive” throughout.

Regarding `CCCc1[nH]nc2c1C(c1cc(Cl)cc(Cl)c1O)C(C#N)=C(N)O2` (stereo not drawn), the Potency result in assay [1], in assay [2] and in assay [3] was “inactive” throughout.

Take `CC(=O)Nc1cccc2c1c(Sc1ccc(Cl)cc1)c(C)n2CC(=O)O`: the Potency entry in [1], in assay [2] and in assay [3] was “inactive” in each case.

Turning to `C[C@@H]1C[C@H]2[C@@H]3C[C@H](F)C4=CC(=O)C=C[C@]4(C)[C@@]3(F)[C@@H](O)C[C@]2(C)[C@@]1(O)C(=O)CO`, the Potency result in assay [1], in assay [2] and in [3] was “inactive” each time.

Regarding `CCS(=O)c1nc(-c2cccc(OCc3ccccc3)c2)cc(C(F)(F)F)n1` (stereo not drawn), the Potency result in [1], in [2] and in assay [3] was “inactive” in each case.

Regarding `CC(NC(=O)Cc1cc(F)cc(F)c1)C(=O)NC1C(=O)N(C)c2ccccc2-c2ccccc21` (stereo not drawn), the Potency entry in [1], in assay [2] and in assay [3] was “inactive” each time.

In the case of `CC[C@H](C)[C@H]1O[C@]2(CC[C@@H]1C)C[C@@H]1C[C@@H](C/C=C(\C)[C@@H](O[C@H]3C[C@H](OC)[C@@H](O[C@H]4C[C@H](OC)[C@@H](O)[C@H](C)O4)[C@H](C)O3)[C@@H](C)/C=C/C=C3\CO[C@@H]4[C@H](O)C(C)=C[C@@H](C(=O)O1)[C@]34O)O2`, the Potency result in [1], in assay [2] and in assay [3] was “inactive” in each case.

As to `CC(Oc1cc(-n2cnc3ccc(CN4CCN(C)CC4)cc32)sc1C(N)=O)c1ccccc1C(F)(F)F` (stereo not drawn), the Potency result in [1], in [2] and in assay [3] was “inactive” throughout.

Take `Cc1ccc2nc(NC(=O)CSc3nc4c(c(=O)n3-c3ccc(F)cc3)SCC4)sc2c1`: the Potency entry in assay [1], in assay [2] and in [3] was “inactive” throughout.

Regarding `COc1cc2ncnc(N3CCC(Oc4cnc5ccccc5n4)C3)c2cc1OC` (stereo not drawn), the Potency result in [1], in assay [2] and in assay [3] was “inactive” in each case.

For `Cc1cc(C)cc(-c2cnc3cc(Cl)c(-c4cccc(O)c4)cc3c2OCCCN)c1`, the Potency entry in assay [1], in [2] and in [3] was “inactive” in each case.

For `OC1CCC(Nc2ncc3nc(Nc4c(F)cc(F)cc4F)n([C@H]4CCOC4)c3n2)CC1` (stereo partly drawn), the Potency result in [1], in assay [2] and in assay [3] was “inactive” in each case.

For the compound `CC(=O)OCC(=O)[C@@]1(O)[C@H](C)C[C@H]2[C@@H]3CCC4=CC(=O)C=C[C@]4(C)[C@@]3(F)[C@@H](O)C[C@@]21C`, the Potency entry in assay [1], in assay [2] and in [3] was “inactive” throughout.

Regarding `C[C@@H](O[C@H]1OCCN(Cc2n[nH]nc2CN(C)C)[C@H]1c1ccc(F)cc1)c1cc(C(F)(F)F)cc(C(F)(F)F)c1`, the Potency result in assay [1], in assay [2] and in assay [3] was “inactive” each time.

In the case of `CN(C)C(=O)COC(=O)c1cc(-c2ccc(C3CCNCC3)cc2)c2ccc(-c3ccc(C(F)(F)F)cc3)cc2c1`, the Potency entry in assay [1], in assay [2] and in assay [3] was “inactive” each time.

In the case of `O=C(c1ccc(Cl)c([N+](=O)[O-])c1)N1CCN(c2ccccc2F)CC1`, the Potency result in [1], in assay [2] and in assay [3] was “inactive” each time.

For the compound `Cc1nc2ccc(CN(C)c3ccc(C(=O)NC(CCC(=O)O)C(=O)O)s3)cc2c(=O)[nH]1` (stereo not drawn), the Potency result in assay [1], in assay [2] and in assay [3] was “inactive” in each case.

`COc1cc2nc(N3CCC(N4CCCCC4)CC3)nc(NC3CCCCCC3)c2cc1OC`: the Potency result in assay [1], in [2] and in assay [3] was “inactive” throughout.

For orientation: viability means a read-out of living cells in per cent, often relative to untreated cells. As for `CCCc1cc(C)[nH]c(=O)c1CNC(=O)c1cc(-c2ccc(N3CCN(C(C)C)CC3)nc2)cc2c1cnn2C(C)C`, the Potency result in assay [1], in [2] and in assay [3] was “inactive” in each case. The viability in assay [4] was 110%. Also, the Potency is 18.6 µM (active) in [5]; 20.9 µM (active) in assay [7]; 16.6 µM (active) in assay [8]; 29.5 µM (active) in assay [9]; 14.8 µM (active) in assay [10].

For `c1nc(NCC2CCCCO2)c2cc(-c3ccc4c(c3)OCO4)ccc2n1` (stereo not drawn), the Potency result in [1] and in assay [3] was “inactive” throughout. For the same compound, the Potency is 22.5 µM (active) in assay [11] and 12.7 µM (active) in assay [12].

Regarding `NC(=O)C1CCN(c2nc(-c3ccc(N4CCCCC4)nc3)cs2)CC1`, the Potency result in assay [1] and in assay [3] was “inactive” throughout. Further, the Potency in assay [11] was 12.7 µM (active).
